LDHA inh: blocks human lactate dehydrogenase A. 480,000 compounds, 0.15% hits. AID 1347041. purified LDHA, NADH/diaphorase-resazurin fluorescence; stronger effect = lower value. activity change, % (values are at about 110 or 230 µM); in the data active = activity change below about -30%; inconclusive = mostly about -25% to -30%;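 also: plate controls were DMSO wells for no effect and wells without enzyme for full effect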
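Enzyme activity of human lactate dehydrogenase 5 (2 nM; 0.06 mM NADH, 0.2 mM pyruvate, 5 min, RT) is measured via a resazurin/diaphorase fluorescence readout of residual NADH.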
GLP-1R agonist: activates the human GLP-1 receptor; Potency, µM (titrated, usually from 45.6 µM), for inactives: at the highest dose activation, hits mostly activators; 380,000 compounds, 0.007% hits; HEK293 GLP-1R CRE-luciferase, luminescence, 4-6 h; cells express a hypersensitive GLP-1R form; AID 624172; P43220; also: potency is read from the fitted curve at half-maximal effect; % of control where 0% means no effect
Target sequence (P43220 whole entry, looked up): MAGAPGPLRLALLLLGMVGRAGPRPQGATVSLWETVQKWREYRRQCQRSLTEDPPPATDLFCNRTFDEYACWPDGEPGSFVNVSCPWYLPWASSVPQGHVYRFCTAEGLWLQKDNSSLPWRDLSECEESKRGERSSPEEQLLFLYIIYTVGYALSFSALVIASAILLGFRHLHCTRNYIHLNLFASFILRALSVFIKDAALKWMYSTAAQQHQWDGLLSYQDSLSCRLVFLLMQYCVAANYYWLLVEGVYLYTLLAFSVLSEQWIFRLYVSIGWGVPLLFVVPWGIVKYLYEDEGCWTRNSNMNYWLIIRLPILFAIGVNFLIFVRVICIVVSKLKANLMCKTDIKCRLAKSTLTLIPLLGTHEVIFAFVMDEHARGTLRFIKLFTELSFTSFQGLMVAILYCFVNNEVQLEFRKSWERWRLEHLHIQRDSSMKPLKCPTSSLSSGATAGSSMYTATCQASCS
ClpP mod: qHTS Assay for Activators of ClpP. purified B. subtilis ClpP, FRET peptide cleavage, 20 min. Potency, µM (titrated, usually from 57.5 µM), inactives show top-dose activity change, negative = active. AID 651965, 2013. ATP-dependent Clp protease proteolytic subunit (Bacillus subtilis (strain 168)), P80244. 340,000 compounds, 1.9% hits; active = well fitted falling curve with a large enough effect; inconclusive = small, poorly fitted or top-dose-only effect; inactive = no such curve, though single readings can be large or run the other way; also: potency is read from the fitted curve at half-maximal effect; the source files actives as falling curves though it sought activators and does not explain the sign; nearly all actives have a fitted effect of over 65% in size
Target sequence (P80244 whole entry, looked up): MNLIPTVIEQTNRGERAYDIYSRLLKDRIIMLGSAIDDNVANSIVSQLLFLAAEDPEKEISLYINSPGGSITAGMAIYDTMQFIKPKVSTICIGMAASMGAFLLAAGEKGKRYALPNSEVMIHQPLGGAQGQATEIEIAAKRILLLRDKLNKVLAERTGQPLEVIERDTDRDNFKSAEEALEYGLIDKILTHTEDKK
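Purified B. subtilis ClpP, 10 microg/mL final in Tris/HCl pH8 with KCl, BSA, glycerol and Tween-20, cleaved an Abz/nitrotyrosine-quenched decapeptide. Fluorescence (ex 320, em 430) was read at 0 and 20 min at room temperature. Delta was normalized to 5.8 microM ADEP and DMSO/no-enzyme controls.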
GLP-1R inv ag: inverse agonists of human GLP-1 receptor. P43220. HEK293 GLP-1R CRE-luciferase, luminescence, 24 h; GLP-1R form is constitutively active. Potency, µM (highest dose often 38.3 µM), without a hit: top-dose activity change, negative = inhibition, hits mostly inhibitors. 410,000 compounds, 1.6% hits. AID 624417; also: potency is read from the fitted curve at half-maximal effect; % is scaled to controls: 0 for no effect and ±100 for the full control effect; nearly all actives have a fitted effect of over 55% in size
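Assay principle: reduced luminescence from a cAMP-responsive reporter in HEK293 cells co-expressing a constitutively active GLP-1R. Conditions: 24 hr compound incubation, 37 deg C, 5% CO2.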
p53 reactivation: mutant p53 re-activation in reporter cells; H1299 p53-A138V BP100-luciferase reporter, luminescence, 24 h; Potency, µM (highest dose often 92.2 µM), for inactives: top-dose activity change, positive = activation, actives largely listed as activators; 320,000 compounds, 0.063% hits; AID 504706; also: potency is read from the fitted curve at half-maximal effect; % of control where 0% means no effect; nearly all actives have a fitted effect of over 45% in size
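p53-null H1299 cells stably carrying temperature-sensitive p53-A138V and a BP100-luciferase reporter were pinned with compounds (4-point, 1:5 series) and held 24 hrs at 37 deg C. Luminescence was read 10 min after detection reagent.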
HEK293 tox: cytotoxicity counter-screen for GLP-1 receptor inverse agonists; HEK293 cAMP-luciferase reporter cells, luminescence, 24 h; Potency, µM (highest dose often 38.3 µM), inactives show at the top dose activity change, negative = inhibition, most hits filed as inhibitors; 410,000 compounds, 0.13% hits; AID 624418;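 also: loss of luciferase light is scored as toxicity; potency is read from the fitted curve at half-maximal effect; % is scaled to controls: 0 for no effect and ±100 for the full control effect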
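Luminescence readout: signal drop marks cytotoxicity. Plated cells grew 12 h at 37 °C, 5% CO2, received 23 nL compound for 24 h, then got luciferase reagent, read after 12 min at RT.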
* hit, by the source's call; ! = not active in a repeat; [ ] = dose if it differs, or a comment. Most compounds without a hit are left out; they make up all but 2.9% or so of the library. Unless noted, calls follow the shape of the dose curve; as a rule, active = well fitted curve in the direction sought with a large enough effect; inconclusive = small, poorly fitted or top-dose-only effect, or another doubt; inactive = no such curve, though single readings can be large; an effect the other way counts as inactive or inconclusive.

For COc1ccc(C(=O)CSc2nc(-c3ccccn3)nc(C)c2Cl)cc1 the results were LDHA inh -3.0, GLP-1R agonist 1.6%, ClpP mod -1.8%, GLP-1R inv ag inconclusive, p53 reactivation -9.0% and HEK293 tox 11.2µM*.
Screening Cc1cccc(C)c1OCCOCCN1CCN(C)CC1 returned LDHA inh -42.9*!, GLP-1R agonist 12.0%, ClpP mod 0.0%, GLP-1R inv ag inconclusive, p53 reactivation 12.8% and HEK293 tox 10.0%.
`Cc1ccc(S(=O)(=O)N2CCN(C(=O)COC(=O)CSc3cc(C)ccc3C)CC2)c(C)c1` gave LDHA inh -3.8, GLP-1R agonist 1.8%, ClpP mod -3.2%, GLP-1R inv ag -0.4%, p53 reactivation 4.3% and HEK293 tox 6.4%.
Cc1ccccc1OCCn1cc(C(=O)c2ccco2)c2ccccc21 was read as LDHA inh -0.3, ClpP mod -20.9%, GLP-1R inv ag inconclusive and HEK293 tox -9.6%.
`CC(=O)N1CCC2(CC1)CC(=O)c1cc(OCC(=O)N3CCCC3)ccc1O2` gave LDHA inh -7.0, GLP-1R agonist 4.9%, ClpP mod 4.1%, GLP-1R inv ag 13.6%, p53 reactivation 4.8% and HEK293 tox 54.1%.
`Oc1ccc(Cl)cc1C=NCCc1ccccc1` gave LDHA inh 1.0, GLP-1R agonist 1.2%, ClpP mod -2.4%, GLP-1R inv ag 16.2%, p53 reactivation inconclusive and HEK293 tox -1.8%.
Screening COc1ccc(S(=O)(=O)N2CCC(C(=O)N3CCCCC3)CC2)cc1Cl returned LDHA inh 0.0, GLP-1R agonist 8.5%, ClpP mod 0.7%, GLP-1R inv ag -0.6%, p53 reactivation -0.5% and HEK293 tox -16.7%.
`CCCOc1ccccc1NC(=O)c1c(-c2ccccc2)noc1C` gave LDHA inh 0.0, GLP-1R agonist 13.8%, ClpP mod 0.5%, GLP-1R inv ag 11.2µM*, p53 reactivation 4.0% and HEK293 tox -1.4%.
`COC(=O)c1cccc(S(=O)(=O)N(Cc2ccco2)Cc2cc3cc(OC)c(OC)cc3[nH]c2=O)c1` gave LDHA inh 2.9, GLP-1R agonist -1.8%, ClpP mod 28.2µM*, GLP-1R inv ag -5.2%, p53 reactivation 1.4% and HEK293 tox -22.6%.
For COc1nc(NCc2ccco2)nc(NC2CCCCC2)n1 the results were LDHA inh 2.8, GLP-1R agonist 27.5%, ClpP mod -3.2%, GLP-1R inv ag inconclusive, p53 reactivation 26.1% and HEK293 tox -0.5%.
For CC(C)(C)c1ccc(CSc2nnc(-c3ccccc3NC(=O)c3ccccc3)o2)cc1 the results were LDHA inh -6.4, GLP-1R agonist -0.4%, ClpP mod 28.2µM*, GLP-1R inv ag -0.2%, p53 reactivation -0.4% and HEK293 tox 16.6%.
CC1CCN(C(=O)C2CCN(S(=O)(=O)c3ccc4c(c3)CC(C)N4C(=O)C3CC3)CC2)CC1 (configuration not stated) was read as LDHA inh -4.0, GLP-1R agonist 4.4%, GLP-1R inv ag 3.5%, p53 reactivation -4.3% and HEK293 tox -4.9%.
Screening CN(C)CCN(C/C=C/c1ccccc1)C/C=C/c1ccccc1 returned LDHA inh -7.5.
For Cc1ccc(/C=C2\CC(C)CC3=C2NC(=S)NC3c2ccc(C)cc2)cc1 (configuration not stated) the results were LDHA inh -9.7, GLP-1R agonist 11.2%, GLP-1R inv ag inconclusive, p53 reactivation -1.7% and HEK293 tox inconclusive.
`C1=Cc2ccccc2/C1=C(\Cc1ccncc1)Oc1ccncc1` gave LDHA inh -0.3 and ClpP mod 1.8%.
`Cc1ccc(S(=O)(=O)NCC(c2ccsc2)N(C)C)cc1` (configuration not stated) gave LDHA inh -0.3.
CC(C)C(=O)Nc1ccc(O)c(-c2csc(N)n2)c1 was read as LDHA inh 7.4, GLP-1R agonist 8.9%, GLP-1R inv ag 46.0%, p53 reactivation -2.3% and HEK293 tox -3.8%.
CCOC(=O)c1ccc(N=c2sc(C(=O)OC)cc(=O)n2Cc2ccco2)cc1 was read as LDHA inh 1.5, GLP-1R agonist 6.5%, ClpP mod -0.5%, GLP-1R inv ag 4.47µM*, p53 reactivation -27.5% and HEK293 tox inconclusive.
`O=C(COc1ccc(Br)cc1)Nc1ccc(-c2nnc(-c3ccco3)o2)cc1` gave LDHA inh -0.9, GLP-1R agonist -3.0%, ClpP mod 10µM*, GLP-1R inv ag 0.8%, p53 reactivation inconclusive and HEK293 tox -6.3%.
`C=CCCN(C(CC(C)C)C(=O)OC)S(=O)(=O)c1ccccc1Br` (configuration not stated) gave LDHA inh 0.6, GLP-1R agonist -0.7%, ClpP mod -0.3%, GLP-1R inv ag inconclusive, p53 reactivation -0.8% and HEK293 tox 19.9%.
COc1ccc2ccccc2c1CN1CCN(C(=O)c2ccccc2)CC1 was read as LDHA inh 11.0, GLP-1R agonist -2.6%, ClpP mod -2.9%, GLP-1R inv ag 10µM*, p53 reactivation -1.9% and HEK293 tox -7.8%.
`Cc1cccc(C)c1NC(=O)c1cc(S(=O)(=O)N2CCCc3ccccc32)ccc1F` gave LDHA inh -1.9, ClpP mod 1.1%, GLP-1R inv ag 3.16µM* and HEK293 tox 19.1%.
For CC(Sc1cccc2cccc(C(=O)O)c12)C(=O)O (configuration not stated) the results were LDHA inh 3.3, GLP-1R agonist -23.2%, ClpP mod 14.1µM*, GLP-1R inv ag 10.8%, p53 reactivation 1.8% and HEK293 tox 8.8%.
For COCc1cc(C)nc2oc(C(=O)c3ccccc3)c(N)c12 the results were LDHA inh 3.5, GLP-1R agonist 1.1%, ClpP mod -25.6%, GLP-1R inv ag 17.2%[7.66 µM], p53 reactivation 2.5% and HEK293 tox 23.6%[7.66 µM].
For O=c1c2c(nc3c(-c4ccc(Cl)cc4)c[nH]n13)CCCC2 the results were LDHA inh -1.7, GLP-1R agonist -10.0%, ClpP mod 14.1µM*, GLP-1R inv ag inconclusive, p53 reactivation 7.8% and HEK293 tox -21.1%.

Screens: PubChem, National Center for Advancing Translational Sciences (NCATS)
